From PubChem
KB-3-1 tox – KB-3-1 parental cell cytotoxicity | KB-3-1 viability, CellTiter-Glo ATP luminescence, 72 h | Potency, µM (top dose mostly 46.1 µM), usual class: cytotoxic | hit rate 1.4% among 400,000; note: % is set by controls: 0 for no effect and ±100 for the full control effect; nearly all actives have a fitted effect of over 60% in size
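Viability of parental KB-3-1 cells, measured by CellTiter-Glo luminescence, followed a 72 h incubation at 37 °C with pinned compounds in phenol-red-free DMEM containing 10% FBS.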
KB-V1 MDR tox – KB-V1 MDR subline cytotoxicity; KB-V1 MDR cells viability, CellTiter-Glo, 72 h; Potency, µM (titrated, usually from 46.1 µM), hits mostly cytotoxic; hit rate 3.4% among 400,000; AID 1347076; note: % is set by controls: 0 for no effect and ±100 for the full control effect; nearly all actives have a fitted effect of over 60% in size
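Cells of the MDR subline KB-V1 are plated, dosed with compound at multiple concentrations, and incubated 72 h at 37 degrees C; CellTiter-Glo is then added and luminescence read after 10 min.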
S2 tox – cell viability loss in ATXN counter-screen | Potency, µM (top dose mostly 56.7 µM), hits mostly cytotoxic | hit rate 0.49% among 400,000 | S2 cells (HEK-293 line with an ATXN2-luciferase reporter) viability, CellTiter-Fluor protease fluorescence, 24 h | AID 651635; note: nearly all actives have a fitted effect of over 40% in size
TGFb inhibitor – blocks TGF-b signaling | AID 588855 | HepG2 CAGA-GFP TGF-b/SMAD3 reporter, GFP fluorescence, 18 h; TGF-beta stimulated, 500 pg/mL final | Potency, µM (series often up to 46.1 µM), without a hit: at the top dose activity, negative = inhibition, usual class: inhibitors | hit rate 1.2% among 410,000; note: % is set by controls: 0 for no effect and ±100 for the full control effect; nearly all actives have a fitted effect of over 65% in size
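TGF-beta reporter screen: HEPG2 CAGA-GFP, 1% FBS, 500 pg/mL TGF-beta final, 18 h; per-cell GFP summed per well; curves fitted and categorized by class.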
HepG2 viability – counter-screen for TGF-b inhibitors: cytotoxicity in HepG2 cells; HepG2 CAGA-GFP viability, ATP luminescence, 18 h; Potency, µM (titrated, usually from 46.1 µM), without a hit: at the highest dose activity change, negative = cytotoxicity, actives largely listed as cytotoxic; hit rate 0.76% among 410,000; AID 588856
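CellTiter-Glo luminescence gave cytotoxicity after 18 hours at 37 degrees C. The cells were HepG2 CAGA-GFP in 1% FBS DMEM, stimulated with 500 pg/mL TGF-beta after compound addition. %Activity was normalised to no-cell wells (complete cell-killing) and DMSO (no toxicity), and curves were fitted and classified.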
ATXN2 expr inh – inhibitors of ATXN2 expression; AID 1745845; HEK-293 ATXN2-luciferase reporter, luminescence, 24 h; Potency, µM (titrated, usually from 57 µM), for inactives: top-dose activity change, negative = inhibition, hits mostly inhibitors; hit rate 0.72% among 360,000; note: % is set by controls: 0 for no effect and ±100 for the full control effect; nearly all actives have a fitted effect of over 55% in size
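qHTS (up to 57 uM final) was run with 24 h compound exposure of reporter cells at 37 °C. Each well was multiplexed: SteadyGlo luminescence measured ATXN2-luciferase expression after a fluorogenic Gly-Phe-AFC viability readout (25 uM final).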
Numbers without * were called inactive. The list is not random: actives were taken first. Their share in the collection is about 5.9%. Calls come from the whole dose curve; as a rule, active = well fitted curve in the direction sought with a large enough effect; inconclusive = small, poorly fitted or top-dose-only effect, or another doubt; inactive = no such curve, though single readings can be large; an effect the other way counts as inactive or inconclusive. Potency is the fitted concentration of half-maximal effect.

O=C(Nc1ccc(-c2ccccc2)cc1)Nc1nnc(-c2ccncc2)s1 was read as KB-3-1 tox inconclusive and KB-V1 MDR tox inactive.
Screening CC(C)(Cc1ccc2ccccc2c1)NC[C@@H](O)COc1cccc(Cl)c1C#N returned ATXN2 expr inh 21.2%.
`COc1ccccc1NC(=O)Nc1cnccn1` gave KB-3-1 tox inconclusive, KB-V1 MDR tox 4.11µM*, S2 tox inactive, TGFb inhibitor -9.3%, HepG2 viability -4.5% and ATXN2 expr inh 2.0%.
Screening Oc1ccc(-c2csc(-c3ccccc3)n2)cc1O returned KB-3-1 tox inconclusive, KB-V1 MDR tox 14.6µM*, S2 tox inactive, TGFb inhibitor inconclusive, HepG2 viability -41.3% and ATXN2 expr inh 24.8%.
For CC1CCN(S(=O)(=O)c2cc(Cl)ccc2Br)CC1 the results were KB-3-1 tox inactive, KB-V1 MDR tox inactive, S2 tox inactive, TGFb inhibitor 0.0%, HepG2 viability -21.9% and ATXN2 expr inh -1.5%.
CC(C)CN(CC(C)C)S(=O)(=O)c1ccc(C(=O)Nc2sc3c(c2C(N)=O)CCN(C(C)C)C3)cc1 was read as KB-3-1 tox inactive, KB-V1 MDR tox inconclusive, TGFb inhibitor 136.0%, HepG2 viability 11.2µM* and ATXN2 expr inh inconclusive.
Screening COc1ccc(SC[C@H](C)CN2CC[C@H](O)CCC2=O)cc1 returned KB-3-1 tox inactive, KB-V1 MDR tox inactive, TGFb inhibitor 0.9% and HepG2 viability 4.5%.
Screening COc1cc(C(=O)OCC(=O)NCCCc2ccccc2)ccc1OCC(C)C returned KB-3-1 tox inactive, KB-V1 MDR tox inactive, S2 tox inactive, TGFb inhibitor inconclusive, HepG2 viability -5.0% and ATXN2 expr inh 4.0%.
Screening Cc1ccc(NC(=S)N2CCN(CCN3C(=O)c4cccc5cccc(c45)C3=O)CC2)cc1 returned KB-3-1 tox inactive, KB-V1 MDR tox 14.6µM*, S2 tox inactive, TGFb inhibitor inconclusive, HepG2 viability -51.8% and ATXN2 expr inh -7.7%.
CN(Cc1ccccc1)Cc1cc(=O)oc2ccccc12 was read as KB-3-1 tox inactive, KB-V1 MDR tox 9.2µM*, S2 tox inactive, TGFb inhibitor -20.7%, HepG2 viability 11.6% and ATXN2 expr inh 25.5%.
Screening CC(C)(C)NC(=S)NNC(=O)c1cccc(Br)c1 returned KB-3-1 tox inconclusive, KB-V1 MDR tox 16.4µM*, S2 tox inactive, TGFb inhibitor inconclusive and HepG2 viability -45.1%.
Screening Cc1cc(CC(C)C)n(-c2nc3ccccc3c(=O)n2OCc2ccccc2)n1 returned KB-3-1 tox inconclusive, KB-V1 MDR tox 9.2µM*, S2 tox inactive, TGFb inhibitor -13.8%, HepG2 viability -15.7% and ATXN2 expr inh 3.9%.
`O=C(CCCN1CCC(n2c(=S)[nH]c3ccccc32)CC1)c1ccc(F)cc1` gave S2 tox inactive.
For Cc1ccc(NS(=O)(=O)c2cc3c4c(cccc4c2)C(=O)NC3=O)cc1C the results were KB-3-1 tox 14.6µM*, KB-V1 MDR tox inconclusive, S2 tox inactive, TGFb inhibitor inconclusive, HepG2 viability -35.1% and ATXN2 expr inh inconclusive.
`COc1ccc(N2CCN(C(=O)c3ccc(S(=O)(=O)N4CCOCC4)cc3)CC2)cc1` gave KB-3-1 tox inactive, KB-V1 MDR tox 16.4µM*, S2 tox inactive, TGFb inhibitor -19.0%, HepG2 viability -23.3% and ATXN2 expr inh -2.8%.
`Cc1ccc(-c2nc3cc(C(C)C)ccc3o2)cc1NC(=O)c1cc2ccccc2o1` gave KB-3-1 tox inactive, KB-V1 MDR tox inactive, S2 tox inactive, TGFb inhibitor 1.0%, HepG2 viability -3.6% and ATXN2 expr inh 1.7%.
Screening COc1cc2ccccc2cc1C(=O)O returned KB-3-1 tox inactive, KB-V1 MDR tox inactive, S2 tox inactive, TGFb inhibitor 0.0%, HepG2 viability -10.9% and ATXN2 expr inh 0.0%.
CC(CCc1ccccc1)NC(=O)c1ccccc1 (stereo not drawn) was read as KB-3-1 tox inactive, KB-V1 MDR tox inconclusive, S2 tox inactive, TGFb inhibitor inconclusive, HepG2 viability 1.0% and ATXN2 expr inh 3.0%.
Nc1nc(-c2cccs2)c(NC(=O)c2ccccc2)s1 was read as KB-3-1 tox inactive, KB-V1 MDR tox inactive, S2 tox 22.4µM*, TGFb inhibitor inconclusive, HepG2 viability -74.4% and ATXN2 expr inh inconclusive.
Screening Cn1cccc1/C=C1/SC(=O)N(CC(=O)N2CCCC2)C1=O returned KB-3-1 tox inactive, KB-V1 MDR tox 16.4µM*, S2 tox inactive, TGFb inhibitor -14.4%, HepG2 viability -18.5% and ATXN2 expr inh -17.2%.
CCc1ccc(NS(=O)(=O)c2ccc3[nH]c4c(c3c2)CCCCCC4)cc1 was read as KB-3-1 tox inactive, KB-V1 MDR tox inactive, S2 tox inconclusive, TGFb inhibitor inconclusive, HepG2 viability -99.6% and ATXN2 expr inh 11.0%.
CCC(C)(C(=O)NC1CCCC1)N(CC1CCCO1)C(=O)c1ccc2c(c1)OCO2 (stereo not drawn) was read as KB-3-1 tox inactive, KB-V1 MDR tox inactive, S2 tox inactive, TGFb inhibitor 0.0%, HepG2 viability -10.1% and ATXN2 expr inh -14.1%.
COc1cc(/C=C/c2ccc3cccc(O)c3n2)cc(Br)c1OC was read as KB-3-1 tox 14.6µM*, KB-V1 MDR tox inconclusive, S2 tox inconclusive, TGFb inhibitor -18.2%, HepG2 viability 4.6% and ATXN2 expr inh -37.9%.
O=S(=O)(c1ccc(Oc2ccc(Cl)cc2)c(S(=O)(=O)N2CCCCC2)c1)N1CCCCC1 was read as KB-3-1 tox inactive, KB-V1 MDR tox 3.26µM*, S2 tox inactive, TGFb inhibitor 0.2%, HepG2 viability -19.6% and ATXN2 expr inh 2.4%.
CCCCNC(=O)c1cc2c(=O)n3cccc(C)c3nc2n(CCN2CCOCC2)c1=N was read as KB-3-1 tox inactive, KB-V1 MDR tox 10.3µM*, S2 tox inactive, TGFb inhibitor 12.3%, HepG2 viability -1.1% and ATXN2 expr inh -5.0%.
Cc1nn(-c2ccccc2)c(C)c1/C=N/NC(=O)c1cc(-c2ccc(Cl)s2)[nH]n1 was read as KB-3-1 tox 2.91µM*, KB-V1 MDR tox 11.6µM*, S2 tox inactive, TGFb inhibitor -8.5%, HepG2 viability -4.2% and ATXN2 expr inh -21.0%.
